Bioassay records (PubChem BioAssay)
IL-1B inflam inh: blocks inflammasome-driven IL-1 beta release | THP-1 LPS/ATP IL-1B secretion, AlphaLISA, 16 h; stronger effect = lower value | activity change, % at 57.5 µM | 360,000 compounds, 4.7% hits | AID 743279; in the data active means activity change below about -50%; inconclusive means mostly about -30% to -49%
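THP-1 cells pretreated 1 hr with compounds (up to 57.5 uM final), then stimulated with LPS (250 ng/mL final) plus ATP (1.25 mM final); secreted IL-1B measured by AlphaLISA after 16 hr, decreased signal indicating inhibition.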
HT1080 IDH1KD tx: toxicity to HT-1080 IDH1 knockdown cells (counter line); HT-1080 IDH1 knockdown viability, ATP luminescence, 48 h; Potency, µM (doses to about 46.1 µM), for inactives: top-dose activity, negative = toxicity, hits mostly cytotoxic; 360,000 compounds, 2% hits;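 further: potency means the concentration at half of the fitted maximal effect; 0% = DMSO wells and -100% = cell-free medium wells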
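Using the IDH1-knockdown HT-1080 line run in the same batch and compound series as the NT line, viability after 48 h at 37 °C was determined by CellTiter-Glo luminescence and expressed as % activity.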
HT1080-NT tox: kills 2HG-producing HT-1080-NT fibrosarcoma cells | 360,000 compounds, 1.6% hits | Potency, µM (doses to about 46.1 µM), for the others: at the highest dose activity, negative = less viability, actives largely listed as cytotoxic | HT-1080-NT fibrosarcoma viability, CellTiter-Glo ATP luminescence, 48 h | AID 686970;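 further: NT is the 2HG producing partner of a matched IDH1 knockdown line; potency means the concentration at half of the fitted maximal effect; 0% = DMSO-treated cells and -100% = media-only wells without cells; nearly all actives have a fitted effect of over 55% in size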
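Read-out is CellTiter-Glo luminescence after 10 minutes at room temperature, following 48 hours' compound treatment of HT-1080-NT cells (750 cells/well, RPMI, 5% FBS, 37 degrees C).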
DT40 TDP1 no CPT: qHTS for Inhibitors of human tyrosyl-DNA phosphodiesterase 1 (TDP1): qHTS in cells in absence of CPT | DT40 Tdp1-/- hTDP1 cells, no CPT, ATP luminescence, 48 h | Potency, µM (titrated, usually from 46.2 µM), inactives show at the top dose activity change, negative = growth inhibition, hits mostly inhibitors | 420,000 compounds, 15% hits; further: potency means the concentration at half of the fitted maximal effect; nearly all actives have a fitted effect of over 55% in size
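Stably hTDP1-transfected Tdp1-null chicken DT40 cells were treated with library compounds minus camptothecin and grown for at least 48 hr at 37 °C, after which cellular ATP was quantified by luminescence.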
TDP1 cell CPT: DT40-hTDP1 cell growth loss with CPT | Potency, µM (highest dose often 46.2 µM), for the others: at the highest dose activity change, negative = growth inhibition, usual class: inhibitors | 420,000 compounds, 12% hits | chicken DT40 Tdp1-/-;hTDP1 cells + 20 nM CPT, ATP luminescence, 48 h; further: potency means the concentration at half of the fitted maximal effect; nearly all actives have a fitted effect of over 55% in size
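Chicken DT40 Tdp1-/- cells complemented with human TDP1, 400 cells/well, exposed to compounds plus 20 nM camptothecin for at least 48 h at 37 C; viability read as ATP content by CellTiter-Glo luminescence.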
Starred values were filed as active, the others as inactive; ? = inconclusive; · = not tested or not shown; [ ] = another dose, or the depositor's remark. A selection: hits, their analogues and other compounds. The true share with any hit is near 19%. Unless noted, the call rests on the fitted dose curve; in most records, active means well fitted curve in the direction sought with a large enough effect; inconclusive means small, poorly fitted or top-dose-only effect, or another doubt; inactive means no such curve, though single readings can be large; an effect the other way counts as inactive or inconclusive. Unless noted, on the % scale 0 is the no-effect control and ±100 the full control effect.

SMILES | IL-1B inflam inh | HT1080 IDH1KD tx | HT1080-NT tox | DT40 TDP1 no CPT | TDP1 cell CPT
COc1ccc(-n2nc(C(=O)NCc3ccco3)c3c4ccccc4n(C)c3c2=O)cc1Cl | 44.3 | -15.7% | -0.7% | 10.3µM* | ?
CC(C)N1CCc2c(sc(NC(=O)c3ccc(S(=O)(=O)N4CCc5ccccc54)cc3)c2C(N)=O)C1 | 19.3 | 20.6µM* | ? | ? | 23.1µM*
COc1ccc(CCNC(=O)CCCn2c(=O)c3ccccc3n(Cc3ccccc3C)c2=O)cc1OC | · | · | · | -1.7% | -24.1%
COc1cccc(-c2nn(-c3ccc(C)cc3)cc2C(=O)N2CCN(C3CCS(=O)(=O)C3)CC2)c1 (stereo unspecified) | -22.7 | 9.1% | -1.7% | 4.0% | -11.6%
Cc1cc2nc(N(Cc3cccnc3)C(=O)c3ccc(Cl)s3)sc2cc1C | · | · | · | 1.1% | 4.1%
Cc1ccc2[nH]c(CSc3ccccc3)cc(=O)c2c1 | 9.7 | -7.0% | -14.1% | 16.4µM* | 18.4µM*
Cc1ccc(C(=O)N(Cc2nc3ccccc3c(=O)[nH]2)C2CCCC2)cc1 | -21.6 | ? | -9.4% | ? | 13µM*
CC(=O)N(C)c1ccc(/C=C2\C=Cc3ccccc32)cc1 | · | · | · | 7.08µM* | 6.31µM*
COc1cccc(C(=O)Nc2nnc(-c3cccs3)s2)c1 | 2.1 | -9.6% | -0.7% | -1.4% | -28.7%
Cc1cc(C(=O)N2CCN(C(c3ccccc3)c3ccccc3)CC2)on1 | -16.5 | -6.2% | -7.4% | 23.1µM* | 8.2µM*
CSc1ccccc1OCc1cc(C(=O)NCCC2=CCCCC2)no1 | 18.0 | -18.6% | ? | -29.4% | -19.5%
COc1ccc(CN2C(=O)COc3ccccc3C2c2nc3ccccc3[nH]2)cc1 (stereo unspecified) | -11.8 | 7.2% | 8.1% | -6.2% | -22.0%
Cc1ccc(Nc2n[nH]c(C)c2[N+](=O)[O-])cc1C | -2.0 | -14.8% | -9.6% | -29.0% | -16.1%
C=C(C)C(=O)Nc1cccc(C2=NOC3(C2)C[C@H](C(N)=O)N(C(=O)c2ccccc2C(=O)c2ccccc2)C3)c1 (stereo partly specified) | 10.2 | -0.1% | -2.7% | ? | ?
Cc1cc(C)n(/N=C/c2ccc(C(C)C)cc2)c(=O)c1C#N | -17.9 | 15.2% | 11.8% | 8.2µM* | ?
COc1cccc(Cc2nc3cccnc3n2C2CCN(C(=O)c3n[nH]c4c3CCCC4)CC2)c1 | · | · | · | -18.2% | 3.5%[9.04 µM]
Cn1c(=O)n(Cc2ccc(Br)cc2)c2ccccc21 | -108.2* | -4.8% | ? | ? | ?
COc1ccc(CC(=O)Nc2ccc(-c3cn4cccc(C)c4n3)cc2)cc1OC | -12.6 | -0.5% | 1.5% | 23.1µM* | ?
COc1ccc(-n2nc(C(=O)NCCCN3CCCC3=O)c3c4ccccc4n(C)c3c2=O)cc1Cl | 9.6 | -2.5% | -2.4% | -22.6% | -12.9%
Cc1nc(CN(C)C(=O)c2cc(COc3ccc4ncccc4c3)on2)cs1 | -22.0 | ? | 4.11µM* | 5.8µM* | 5.8µM*
CCOC(=O)C1=CCN(S(=O)(=O)c2ccc(Cl)cc2)C1c1cccc(C)c1 (stereo unspecified) | 10.6 | -24.2% | -23.8% | ? | ?
COc1ccc(C(=O)NCc2cn3ccc(C)cc3n2)cc1 | · | · | · | -3.9% | -3.9%
CCN(CC)c1nc2c(c(=O)[nH]c(=O)n2C)n1CCOc1ccccc1 | 24.4 | -1.5% | -4.6% | -25.2% | ?
O=C(CCNC(=O)c1ccc([N+](=O)[O-])cc1)Nc1ccc(F)c(F)c1F | 16.2 | 10.0% | 9.7% | ? | -22.2%
O=C(O)c1ccc(S(=O)(=O)N2CCCc3ccccc32)cc1 | 83.7 | 4.4% | 12.5% | 1.8% | -3.1%
Cc1ccc(NC(=S)NCC2CCN(C(C)c3ccccc3)C2)cc1 (stereo unspecified) | ? | -3.0% | -28.0% | 16.4µM* | 20.6µM*
